Measurements published in PubChem BioAssay AID1159580 (chemical genetic matrix, 2015).
Hit rate of the full screen: of about 5,500 compounds, about 2,000 (36%) were called active. Inconclusive results (about 18%) are left out. No stated cut-off is given here; in the data, active means normalized growth mostly below about 0.91 (no sharp cut-off); inconclusive means no clear call, values can overlap the other calls; inactive means mostly above about 0.92. Some of the results follow.

Experiment: chemical genetic growth profiling, strain panel (AID 1159580);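 further: tested at 20 µM; growth read once vehicle control cultures reached saturation at 30 °C; 1 = growth at the plate median or of vehicle wells; lower values mean less growth of the strain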
Settings: S. cerevisiae deletion strains, growth OD

Measured: normalized growth

CC(/C=N\O)=N/Nc1ccccc1
active: locus YKL190W, strain CNB1, active compounds read low 0.887 | locus YLR039C, strain RIC1, active compounds read low 0.324 | locus YLR262C, strain YPT6, active compounds read low 0.253 | locus YML094W, strain GIM5, active compounds read low 0.841 | locus YOL006C, strain TOP1, active compounds read low 0.527
inactive: locus YAL013W, strain DEP1, active compounds read low 0.969 | locus YBR229C, strain ROT2, active compounds read low 0.938 | locus YDL101C, strain DUN1, active compounds read low 1.01 | locus YDL134C, strain PPH21, active compounds read low 0.975 | locus YDR150W, strain NUM1, active compounds read low 0.932 | locus YEL061C, strain CIN8, active compounds read low 0.953 | locus YGR078C, strain PAC10, active compounds read low 0.961 | locus YHR030C, strain SLT2, active compounds read low 0.774 | locus YHR087W, strain rtc3, active compounds read low 0.916 | locus YJR043C, strain POL32, active compounds read low 0.974 | locus YJR075W, strain HOC1, active compounds read low 0.954 | locus YLR058C, strain SHM2 (second series), active compounds read low 0.979 | locus YLR085C, strain ARP6, active compounds read low 0.793 | locus YMR219W, strain ESC1, active compounds read low 0.955 | locus YMR263W, strain SAP30, active compounds read low 0.967 | locus YNL153C, strain GIM3, active compounds read low 0.973 | locus YNL298W, strain CLA4 (second series), active compounds read low 0.923 | locus YNL322C, strain KRE1, active compounds read low 1.01 | locus YNR030W, strain Alg12, active compounds read low 0.951 | locus YPL055C, strain LGE1, active compounds read low 1.05 | locus YPL241C, strain CIN2, active compounds read low 0.907 | locus YPR135W, strain CTF4, active compounds read low 0.889
